# Measured values from PubChem BioAssay (EPA / NIEHS).
# Inconclusive results are not listed. Active and inactive are the calls of the source. How the source made its calls: active means hit-call score of the fitted dose curve at least 0.9, where 1 is the maximum; inconclusive means response in the unintended direction; inactive means score below 0.9.
# Columns and labels:
# [1] = biological target: Collagenase 3 (Homo sapiens) (UniProt P45452); assay: NVS_ENZ_hMMP13: NovaScreen (NVS) Enzymatic Assay for human Matrix Metalloproteinase-13 (MMP13) (AID 2283182)
# Method in brief: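 Recombinant MMP13 cleaving fluorescent substrate, cell-free, measured 1 h after dosing. Primary duplicate screen at 25 uM; actives tested in concentration-response up to 50 uM; loss of signal relative to DMSO.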
# [2] = biological target: human Matrix Metalloproteinase-2 (MMP2), MMP2 (gene 4313) (UniProt P08253); assay: NVS_ENZ_hMMP2: NovaScreen (NVS) Enzymatic Assay for human Matrix Metalloproteinase-2 (MMP2) (AID 2283184)
# human Matrix Metalloproteinase-2 (MMP2), MMP2 (gene 4313), sequence (P08253 whole entry, looked up): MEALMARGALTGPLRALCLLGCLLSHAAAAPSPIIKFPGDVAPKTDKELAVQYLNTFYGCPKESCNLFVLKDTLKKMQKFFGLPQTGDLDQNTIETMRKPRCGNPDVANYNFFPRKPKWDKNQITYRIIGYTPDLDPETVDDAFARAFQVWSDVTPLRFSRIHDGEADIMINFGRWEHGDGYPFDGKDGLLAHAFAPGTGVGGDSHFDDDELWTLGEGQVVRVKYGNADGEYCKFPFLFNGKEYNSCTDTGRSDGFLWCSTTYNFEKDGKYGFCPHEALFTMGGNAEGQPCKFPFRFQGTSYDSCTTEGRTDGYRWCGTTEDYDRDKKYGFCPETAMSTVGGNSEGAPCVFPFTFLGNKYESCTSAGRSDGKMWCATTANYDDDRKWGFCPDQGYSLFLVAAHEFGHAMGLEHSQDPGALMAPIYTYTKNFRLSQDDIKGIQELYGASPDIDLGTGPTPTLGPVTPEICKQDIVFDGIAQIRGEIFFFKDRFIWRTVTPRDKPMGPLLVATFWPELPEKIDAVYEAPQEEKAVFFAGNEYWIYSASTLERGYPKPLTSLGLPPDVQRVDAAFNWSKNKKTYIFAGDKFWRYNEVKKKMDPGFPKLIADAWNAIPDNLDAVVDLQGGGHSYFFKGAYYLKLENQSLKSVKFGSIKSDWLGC
# Method in brief: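 Cell-free recombinant MMP2 activity with a fluorescent substrate, read 1 h after dosing. Primary screen in duplicate at 25 uM; actives then run in concentration series; loss of signal fitted versus DMSO.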
# [3] = biological target: human Matrix Metalloproteinase-9 (MMP9), MMP9 (gene 4318) (UniProt P14780); assay: NVS_ENZ_hMMP9: NovaScreen (NVS) Enzymatic Assay for human Matrix Metalloproteinase-9 (MMP9) (AID 2283190);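 further: cell-free recombinant MMP9 protease activity read by fluorescent substrate signal; active means inhibition seen as loss of fluorescence signal versus DMSO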
# human Matrix Metalloproteinase-9 (MMP9), MMP9 (gene 4318), sequence (P14780 whole entry, looked up): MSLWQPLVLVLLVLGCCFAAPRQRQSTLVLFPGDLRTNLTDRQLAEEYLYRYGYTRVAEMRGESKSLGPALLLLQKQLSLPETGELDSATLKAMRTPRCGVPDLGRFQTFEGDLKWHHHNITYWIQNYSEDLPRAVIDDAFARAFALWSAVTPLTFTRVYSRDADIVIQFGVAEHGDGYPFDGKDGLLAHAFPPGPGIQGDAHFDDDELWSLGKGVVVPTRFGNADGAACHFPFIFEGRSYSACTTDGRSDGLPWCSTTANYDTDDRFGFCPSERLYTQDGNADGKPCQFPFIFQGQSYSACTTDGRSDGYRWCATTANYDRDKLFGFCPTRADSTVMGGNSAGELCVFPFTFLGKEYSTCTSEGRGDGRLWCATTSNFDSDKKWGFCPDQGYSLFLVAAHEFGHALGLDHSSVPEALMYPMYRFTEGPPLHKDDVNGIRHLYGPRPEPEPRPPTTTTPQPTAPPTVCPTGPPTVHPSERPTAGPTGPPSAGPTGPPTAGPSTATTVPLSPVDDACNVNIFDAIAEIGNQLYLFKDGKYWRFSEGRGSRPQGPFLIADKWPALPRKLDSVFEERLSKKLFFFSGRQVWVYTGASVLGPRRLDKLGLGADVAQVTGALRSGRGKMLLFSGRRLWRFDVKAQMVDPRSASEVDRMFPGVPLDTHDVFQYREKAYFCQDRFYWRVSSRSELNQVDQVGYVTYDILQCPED
# Method in brief: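 Screening concentration 25 uM, duplicate wells, then dose series for confirmation. Cell-free enzymatic reaction measured by fluorescence intensity 1 h post-dosing; decreased signal versus DMSO taken as activity.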
# [4] = biological target: human Mitogen- and Stress-activated Protein Kinase-1 (Msk1), RPS6KA5 (gene 9252) (UniProt O75582); assay: NVS_ENZ_hMsk1: NovaScreen (NVS) Enzymatic Assay for human Mitogen- and Stress-activated Protein Kinase-1 (Msk1) (AID 2283187)
# human Mitogen- and Stress-activated Protein Kinase-1 (Msk1), RPS6KA5 (gene 9252), sequence (O75582 whole entry, looked up): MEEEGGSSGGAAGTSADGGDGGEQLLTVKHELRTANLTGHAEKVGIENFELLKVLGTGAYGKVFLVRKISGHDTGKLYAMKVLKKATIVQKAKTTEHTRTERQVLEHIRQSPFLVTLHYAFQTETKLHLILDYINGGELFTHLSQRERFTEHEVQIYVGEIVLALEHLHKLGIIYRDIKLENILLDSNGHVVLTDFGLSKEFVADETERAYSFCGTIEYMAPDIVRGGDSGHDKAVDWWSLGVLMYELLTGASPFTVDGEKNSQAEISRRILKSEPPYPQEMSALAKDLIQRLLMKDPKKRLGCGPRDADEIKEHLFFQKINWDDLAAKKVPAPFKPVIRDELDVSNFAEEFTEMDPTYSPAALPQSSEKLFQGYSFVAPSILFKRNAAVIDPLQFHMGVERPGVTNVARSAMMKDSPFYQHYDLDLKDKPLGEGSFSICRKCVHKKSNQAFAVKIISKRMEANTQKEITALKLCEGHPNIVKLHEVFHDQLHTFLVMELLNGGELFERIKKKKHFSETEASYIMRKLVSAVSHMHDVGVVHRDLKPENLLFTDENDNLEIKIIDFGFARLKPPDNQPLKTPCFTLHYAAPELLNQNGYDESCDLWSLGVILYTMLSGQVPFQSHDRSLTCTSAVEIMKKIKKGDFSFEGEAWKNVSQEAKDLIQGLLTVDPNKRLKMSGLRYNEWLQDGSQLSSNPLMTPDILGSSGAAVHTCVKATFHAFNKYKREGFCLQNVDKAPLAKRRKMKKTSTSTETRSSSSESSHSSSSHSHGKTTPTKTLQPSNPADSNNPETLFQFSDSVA
# Method in brief: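 Recombinant kinase with fluorescent substrate; product separated by electrophoretic mobility shift, read 1 h after dosing. Screened in duplicate at 25 uM; hits (e.g. ≥30% inhibition) tested in concentration–response up to 50 uM. DMSO baseline.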
# [5] = biological target: human MAP Kinase-Activated Protein Kinase 2 (MAPKAPK2), MAPKAPK2 (gene 9261) (UniProt P49137); assay: NVS_ENZ_hMAPKAPK2: NovaScreen (NVS) Enzymatic Assay for human MAP Kinase-Activated Protein Kinase 2 (MAPKAPK2) (AID 2283178)
# human MAP Kinase-Activated Protein Kinase 2 (MAPKAPK2), MAPKAPK2 (gene 9261), sequence (P49137 whole entry, looked up): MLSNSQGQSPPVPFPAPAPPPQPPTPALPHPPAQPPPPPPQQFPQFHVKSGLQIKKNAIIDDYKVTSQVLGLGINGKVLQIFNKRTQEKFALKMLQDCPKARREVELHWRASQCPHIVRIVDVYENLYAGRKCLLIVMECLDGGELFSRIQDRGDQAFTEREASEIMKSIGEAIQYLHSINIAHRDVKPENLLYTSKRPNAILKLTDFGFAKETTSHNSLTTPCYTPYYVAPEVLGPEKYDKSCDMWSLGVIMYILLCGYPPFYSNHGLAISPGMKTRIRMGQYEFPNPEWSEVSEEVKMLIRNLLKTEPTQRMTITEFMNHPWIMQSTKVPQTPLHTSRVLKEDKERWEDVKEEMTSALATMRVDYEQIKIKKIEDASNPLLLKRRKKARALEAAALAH
# Method in brief: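 Cell-free recombinant human MAPKAPK2 activity measured by fluorescence with electrophoretic mobility shift separation of substrate and product, 1 hr after dosing. Loss of signal versus DMSO; primary screen at 25 uM, concentration-response up to 50 uM.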
# [6] = biological target: human Phosphodiesterase 4A1 (PDE4A1), PDE4A (gene 5141) (UniProt P27815); assay: NVS_ENZ_hPDE4A1: NovaScreen (NVS) Enzymatic Assay for human Phosphodiesterase 4A1 (PDE4A1) (AID 2283191)
# human Phosphodiesterase 4A1 (PDE4A1), PDE4A (gene 5141), sequence (P27815 whole entry, looked up): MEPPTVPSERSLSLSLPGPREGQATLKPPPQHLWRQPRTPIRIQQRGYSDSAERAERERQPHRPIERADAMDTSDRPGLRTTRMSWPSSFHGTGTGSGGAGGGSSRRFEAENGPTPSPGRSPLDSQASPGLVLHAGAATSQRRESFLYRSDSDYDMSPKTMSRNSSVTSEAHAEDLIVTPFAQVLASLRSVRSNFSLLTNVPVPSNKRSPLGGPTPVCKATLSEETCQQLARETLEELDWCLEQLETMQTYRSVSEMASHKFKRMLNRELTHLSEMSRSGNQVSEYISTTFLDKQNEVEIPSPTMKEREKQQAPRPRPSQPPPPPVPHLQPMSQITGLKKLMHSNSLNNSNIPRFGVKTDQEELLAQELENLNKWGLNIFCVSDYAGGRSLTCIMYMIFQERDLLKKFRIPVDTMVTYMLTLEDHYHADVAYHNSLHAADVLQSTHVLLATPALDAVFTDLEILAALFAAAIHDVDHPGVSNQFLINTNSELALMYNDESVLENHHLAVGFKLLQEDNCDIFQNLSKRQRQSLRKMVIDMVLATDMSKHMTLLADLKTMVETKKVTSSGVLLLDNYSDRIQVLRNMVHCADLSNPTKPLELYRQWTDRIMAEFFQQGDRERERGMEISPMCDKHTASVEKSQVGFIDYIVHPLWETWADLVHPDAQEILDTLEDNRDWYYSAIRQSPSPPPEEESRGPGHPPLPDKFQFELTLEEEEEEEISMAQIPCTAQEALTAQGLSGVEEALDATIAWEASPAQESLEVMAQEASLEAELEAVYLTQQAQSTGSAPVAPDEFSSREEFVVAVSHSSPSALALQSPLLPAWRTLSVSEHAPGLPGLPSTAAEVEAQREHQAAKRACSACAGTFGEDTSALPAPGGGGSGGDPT
# Method in brief: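 Cell-free recombinant human PDE4A1 with fluorescent substrate; product separated by electrophoretic mobility shift, 1 h. Screened at 25 uM, then up to 50 uM in concentration-response; loss of signal fitted against DMSO.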
# [7] = biological target: human Matrix Metalloproteinase-7 (MMP7), MMP7 (gene 4316) (UniProt P09237); assay: NVS_ENZ_hMMP7: NovaScreen (NVS) Enzymatic Assay for human Matrix Metalloproteinase-7 (MMP7) (AID 2283183)
# human Matrix Metalloproteinase-7 (MMP7), MMP7 (gene 4316), sequence (P09237 whole entry, looked up): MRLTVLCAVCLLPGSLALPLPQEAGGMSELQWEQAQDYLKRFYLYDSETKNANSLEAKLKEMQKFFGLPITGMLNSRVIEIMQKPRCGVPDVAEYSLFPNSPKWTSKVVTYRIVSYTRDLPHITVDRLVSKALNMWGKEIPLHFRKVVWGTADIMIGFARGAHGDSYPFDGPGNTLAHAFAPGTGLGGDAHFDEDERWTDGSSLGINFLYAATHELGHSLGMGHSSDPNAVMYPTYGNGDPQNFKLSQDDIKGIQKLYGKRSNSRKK
# Method: NVS_ENZ_hMMP7 is a biochemical, single-readout assay that uses extracted gene-proteins in a cell-free assay. Measurements were taken 1 hour after chemical dosing in a 96-well plate.NVS_ENZ_hMMP7 is one of one assay component(s) measured or calculated from the NVS_ENZ_hMMP7 assay. It is designed to make measurements of enzyme activity, a form of enzyme reporter, as detected with fluorescence intensity signals by Fluorescence technology.Data from the assay component NVS_ENZ_hMMP7 was analyzed into 1 assay endpoint. This assay endpoint, NVS_ENZ_hMMP7, was analyzed in the positive analysis fitting direction relative to DMSO as the negative control and baseline of activity. Using a type of enzyme reporter, loss-of-signal activity can be used to understand changes in the enzymatic activity as they relate to the gene MMP7. Furthermore, this assay endpoint can be referred to as a primary readout, because this assay has produced multiple assay endpoints where this one serves a enzymatic activity function. To generalize the intended target to other relatable targets, this assay endpoint is annotated to the protease intended target family, where the subfamily is matrix metalloproteinase.
# Binding assays used specific radioligands (tritiated, iodinated) with non-radioactive competitive displacement ligands in agonist or antagonist protocols (as indicated) and various reference compounds and inhibitors to titrate specific binding to receptors and transporters. Most enzyme assays (CYPs, kinases, phosphatases, proteases, HDACs) used recombinant protein and specific substrates (fluorescence mostly, some colorimetric and radioactive) and inhibitors, followed by a biochemical separation of substrate and product. All assays for the biochemical HTS were initially run in duplicate at a single concentration (10 uM for CYP450 assays and 25 uM for all others). Assay-chemical combinations meeting a pre-defined threshold (e.g., 30% inhibition and other criteria defined below) were then run in singleton concentration-response format with maximum concentration of 20 uM for CYPs and 50 uM for all others. Each assay was run with positive and negative controls, and concurrent controls on every plate. The follow-up (secondary) screen tested active chemical-pairs in concentration series, as well as a few additional assays not tested in the primary screen, some selected negative inactives, and several cases re-run in the concentration series for confirmatory purposes.
# [8] = biological target: Mitogen-activated protein kinase 3 (Homo sapiens) (UniProt P27361); assay: NVS_ENZ_hMAPK3: NovaScreen (NVS) Enzymatic Assay for human Mitogen-Activated Protein Kinase 3 (MAPK 3) (AID 2283177)
# Mitogen-activated protein kinase 3 (Homo sapiens), sequence (P27361 whole entry, looked up): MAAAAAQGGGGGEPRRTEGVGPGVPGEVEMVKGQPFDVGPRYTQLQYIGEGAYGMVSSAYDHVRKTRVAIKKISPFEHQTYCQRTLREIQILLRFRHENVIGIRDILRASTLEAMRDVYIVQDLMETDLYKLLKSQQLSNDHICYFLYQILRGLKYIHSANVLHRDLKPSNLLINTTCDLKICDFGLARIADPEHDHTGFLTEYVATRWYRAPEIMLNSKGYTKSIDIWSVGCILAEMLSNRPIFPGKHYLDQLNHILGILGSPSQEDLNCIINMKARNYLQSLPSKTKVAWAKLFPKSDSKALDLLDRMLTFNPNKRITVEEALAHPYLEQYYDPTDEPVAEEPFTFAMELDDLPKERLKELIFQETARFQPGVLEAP
# Method in brief: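 Cell-free enzymatic assay with recombinant protein and specific substrate; fluorescence and electrophoretic mobility shift read-out 1 h after dosing. Primary screen duplicate at 25 uM; actives then run in concentration-response up to 50 uM, loss of signal versus DMSO.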
smiles,measurement,setting,value
CCN(Cc1cccnc1)C(=O)c1cccc(Cl)c1[C@]1(C)C(=O)N(Cc2ccc(OC)cc2OC)c2ccc(Cl)cc21,AC50,[1],9.38 µM (active)
same,AC50,[2],14.8 µM (active)
same,AC50,[3],24.9 µM (active)
O=C(O)c1ccccc1C(=O)OCc1ccccc1,outcome,[4],inactive
CN1C(=O)N(c2ccccc2Br)Cc2cnc(Nc3ccc4c(c3)OCC(CO)O4)nc21 (stereo unspecified),outcome,[5],inactive
same,AC50,[6],6.38 µM (active)
NCc1cccc(C2CCN(C(=O)c3ccc(C#Cc4ccccc4F)o3)CC2)c1,AC50,[1],19.5 µM (active)
same,AC50,[2],10.1 µM (active)
same,AC50,[3],30.1 µM (active)
COc1cccc([C@H](O)C2CCN(CCc3ccc(F)cc3)CC2)c1OC,outcome,[6],inactive
CN(C)c1ccc(C(=C2C=CC(=[N+](C)C)C=C2)c2ccc(N(C)C)cc2)cc1,AC50,[3],14.5 µM (active)
Clc1cc(Cl)c2c(c1)N=C1CCCCCN1C2,outcome,[6],inactive
Cc1cc2c(cc1C(F)(F)F)N(C(=O)Nc1ccc(Oc3cccnc3C)nc1)CC2,outcome,[5],inactive
CO[C@H]1/C=C/O[C@@]2(C)Oc3c(C)c(O)c4c(O)c(c(/C=N/N5CCN(C)CC5)c(O)c4c3C2=O)NC(=O)/C(C)=C\C=C\[C@H](C)[C@H](O)[C@@H](C)[C@@H](O)[C@@H](C)[C@H](OC(C)=O)[C@@H]1C,outcome,[1],inactive
same,outcome,[7],inactive
same,outcome,[2],inactive
C[C@]12CC[C@@H]3c4ccc(O)cc4CC[C@H]3[C@@H]1CC[C@H]2O,outcome,[7],inactive
CCCCOC(=O)c1ccc(O)cc1,AC50,[1],25 µM (active)
c1ccc2ccccc2c1,outcome,[8],inactive
same,outcome,[4],inactive
O=C(O)Cn1c(=O)n(Cc2ccc(Br)cc2F)c(=O)c2ccc(Cl)cc21,outcome,[7],inactive
